Screening results as filed in PubChem BioAssay.
CHO-K1 Ca antag: M1 antagonist counterscreen hit in parental CHO-K1 cells; ATP-induced calcium, Fluo-8 fluorescence; inhibition, % at 3 µM; 360,000 tested, 0.6% active; AID 602250;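 active = inhibition above a per-plate cutoff, the plate's mean sample inhibition plus 3 SD, cut at about 24% in these data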;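 note: 0% = DMSO plus EC80 ATP and 100% = DMSO alone without ATP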
CHRM1 antagonist: antagonists of human M1 muscarinic receptor. P11229. 360,000 tested, 1.3% active. inhibition, % at 3 µM. CHO-K1 hM1, Fluo-8 calcium fluorescence, ACh EC80 antagonist;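 active = percent inhibition above its own plate's cutoff, namely the mean of that plate's compound wells plus 3 SD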;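 note: peak over basal fluorescence ratio during 140 s after agonist addition; 0% = ACh EC80 plus DMSO and 100% = DMSO alone without agonist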
Target sequence (P11229 whole entry, looked up): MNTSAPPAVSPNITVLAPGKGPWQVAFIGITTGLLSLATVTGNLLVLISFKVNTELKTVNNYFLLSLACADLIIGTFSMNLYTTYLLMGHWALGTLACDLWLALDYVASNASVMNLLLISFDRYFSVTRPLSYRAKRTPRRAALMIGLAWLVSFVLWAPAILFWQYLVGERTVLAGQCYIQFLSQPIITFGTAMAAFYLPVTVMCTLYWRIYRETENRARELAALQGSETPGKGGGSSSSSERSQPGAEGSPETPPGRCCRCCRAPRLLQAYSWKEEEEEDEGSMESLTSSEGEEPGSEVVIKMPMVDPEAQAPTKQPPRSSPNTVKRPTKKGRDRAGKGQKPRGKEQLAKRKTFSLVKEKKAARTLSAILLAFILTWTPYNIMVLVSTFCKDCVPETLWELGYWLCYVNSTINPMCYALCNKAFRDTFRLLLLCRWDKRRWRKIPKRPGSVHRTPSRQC
CHO-K1 Ca ag: nonselective activator or artifact in parental CHO-K1 cells; Fluo-8 calcium fluorescence; scaled to maximal ATP response, vehicle zero; activation, % at 3 µM; 360,000 tested, 0.48% active; in the data active = activation above about 15%;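 note: untransfected CHO-K1 host cells lacking M1 receptor as counterscreen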
CHO-K1 Ca PAM: nonselective activator or artifact in parental CHO-K1 calcium assay; 360,000 tested, 0.02% active; ATP EC20, Fluo-8 calcium fluorescence; 0% at ATP EC20, 100% at ATP max; activation, % at 3 µM;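 active = activation above the run cutoff, the mean activation of all test compounds plus 3 SD, cut at about 40% in these data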;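 note: peak over basal fluorescence ratio in a 140 s read after ATP addition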
CHRM1 agonist: human M1 muscarinic receptor agonism; P11229; CHO-K1 hM1, Fluo-8 calcium fluorescence, agonist mode; 0% DMSO, 100% acetylcholine EC100; activation, % at 3 µM; 360,000 tested, 0.33% active; AID 588814;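 active = activation above the run's mean compound activation plus 3 SD, cut at about 16% in these data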;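 note: peak over basal fluorescence ratio within a 140 s kinetic read after compound addition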
CHRM1 PAM: positive allosteric modulators of human M1 muscarinic receptor | P11229 | CHO-K1 hM1, Fluo-8 calcium fluorescence, ACh EC20; 0% = ACh EC20, 100% = maximal ACh | activation, % at 3 µM | 360,000 tested, 0.088% active | AID 588819; in the data active = activation above about 19%, passing the limit was not always enough
An asterisk follows results filed as active; ! = a repeat was not active. An excerpt weighted towards active compounds, which were near 2.3% of everything screened.

What do the screens show for `COc1cccc(C(=O)NCCS(=O)(=O)NCc2ccco2)c1`?
CHO-K1 Ca antag: 37*; CHRM1 antagonist: -14; CHO-K1 Ca ag: 1; CHO-K1 Ca PAM: 8; CHRM1 agonist: -3; CHRM1 PAM: 7

Results for NCCNCCNCCN ?
CHO-K1 Ca antag: 11; CHRM1 antagonist: -27; CHO-K1 Ca ag: 0; CHO-K1 Ca PAM: 14; CHRM1 agonist: 0; CHRM1 PAM: -2

Results for Cc1ccc(C(=O)N2CCN=C2SCc2ccc([N+](=O)[O-])cc2)cc1C ?
CHO-K1 Ca antag: 4; CHRM1 antagonist: 36*; CHO-K1 Ca ag: 0; CHO-K1 Ca PAM: -12; CHRM1 agonist: -8; CHRM1 PAM: -22

What do the screens show for `O=C(Nc1cccc(S(=O)(=O)N2CCCCC2)c1)c1ccccc1NS(=O)(=O)c1ccc(F)cc1`?
CHO-K1 Ca antag: 23; CHRM1 antagonist: 15; CHO-K1 Ca ag: 11; CHO-K1 Ca PAM: -2; CHRM1 agonist: 1; CHRM1 PAM: -4

Results for Cc1c(C(=O)N2CCC[C@H]2C(N)=O)oc2c(F)cccc12 ?
CHO-K1 Ca antag: -6; CHRM1 antagonist: -22; CHO-K1 Ca ag: 1; CHO-K1 Ca PAM: 12; CHRM1 agonist: -1; CHRM1 PAM: 9

Results for COc1ccc(/C(C)=N/NC(=O)c2cccc(S(=O)(=O)N3CCCC3)c2)c(O)c1 ?
CHO-K1 Ca antag: 8; CHRM1 antagonist: -9; CHO-K1 Ca ag: 1; CHO-K1 Ca PAM: -20; CHRM1 agonist: -7; CHRM1 PAM: 7

How did Cc1c(NC(=O)/C(=C/c2cccs2)c2cccs2)c(=O)n(-c2ccccc2)n1C do in these assays?
CHO-K1 Ca antag: -7; CHRM1 antagonist: 54*; CHO-K1 Ca ag: 0; CHO-K1 Ca PAM: 11; CHRM1 agonist: -11; CHRM1 PAM: -27

How did CCCn1nnnc1NCc1ccc(C(C)C)cc1 do in these assays?
CHO-K1 Ca antag: -8; CHRM1 antagonist: -18; CHO-K1 Ca ag: 0; CHO-K1 Ca PAM: 7; CHRM1 agonist: -4; CHRM1 PAM: 9

Results for CCN(CC)C(=O)C1=C(C)N(Cc2ccccc2)C(=O)C(CC(=O)NCCN2CCOCC2)C1 (stereo not given) ?
CHO-K1 Ca antag: -13; CHRM1 antagonist: -16; CHO-K1 Ca ag: 1; CHO-K1 Ca PAM: 15; CHRM1 agonist: -4; CHRM1 PAM: 12

How did CCCCn1c(N)c(N(CC(C)C)C(=O)CCCc2cccs2)c(=O)[nH]c1=O do in these assays?
CHO-K1 Ca antag: 26*; CHRM1 antagonist: 10; CHO-K1 Ca ag: -1; CHO-K1 Ca PAM: -19; CHRM1 agonist: 3; CHRM1 PAM: 6

How did CCCN(CCC)c1ncnc2nc[nH]c12 do in these assays?
CHO-K1 Ca antag: 29*; CHRM1 antagonist: 19; CHO-K1 Ca ag: 0; CHO-K1 Ca PAM: -4; CHRM1 agonist: -4; CHRM1 PAM: -11

How did O=C(Nc1cccc(Cl)c1)c1cccc(N2C(=O)C3CC=CCC3C2=O)c1 (stereo not given) do in these assays?
CHO-K1 Ca antag: -2; CHRM1 antagonist: 9; CHO-K1 Ca ag: 17*; CHO-K1 Ca PAM: 6; CHRM1 agonist: 4; CHRM1 PAM: -6

What do the screens show for `O=c1oc2ccccc2n1Cc1cccc(C(F)(F)F)c1`?
CHO-K1 Ca antag: -6; CHRM1 antagonist: 8; CHO-K1 Ca ag: 4; CHO-K1 Ca PAM: 12; CHRM1 agonist: -4; CHRM1 PAM: -6

How did CC1CCCC(C)N1C(=O)COC(=O)CNC(=O)c1sc2ccccc2c1Cl (stereo not given) do in these assays?
CHO-K1 Ca antag: 18; CHRM1 antagonist: -6; CHO-K1 Ca ag: 19*; CHO-K1 Ca PAM: -16; CHRM1 agonist: -2; CHRM1 PAM: 4

Results for Cc1ccc(-c2nc3c(Cl)cc(Cl)cc3c(=O)n2O)cc1 ?
CHO-K1 Ca antag: -13; CHRM1 antagonist: -19; CHO-K1 Ca ag: 0; CHO-K1 Ca PAM: 17; CHRM1 agonist: 9; CHRM1 PAM: 12

Results for COC(=O)c1cccc(NC(=O)Nc2ccc(Cl)c(Cl)c2)c1 ?
CHO-K1 Ca antag: 21; CHRM1 antagonist: 43*; CHO-K1 Ca ag: 16*; CHO-K1 Ca PAM: -7; CHRM1 agonist: 4; CHRM1 PAM: -23

Results for O=C(CN1CCN(c2ccc(F)cc2)CC1)N1N=CCC1c1ccccc1 (stereo not given) ?
CHO-K1 Ca antag: -5; CHRM1 antagonist: 103*; CHO-K1 Ca ag: 2; CHO-K1 Ca PAM: 5; CHRM1 agonist: -12; CHRM1 PAM: 9

Results for O=S(=O)(Nc1nc(-c2sccc2Cl)cs1)c1cc(Cl)ccc1Cl ?
CHO-K1 Ca antag: 26*; CHRM1 antagonist: 2; CHO-K1 Ca ag: -1; CHO-K1 Ca PAM: -6; CHRM1 agonist: -1; CHRM1 PAM: -2

Results for Cc1cccc(NC(=O)C(C)N2C(=O)c3ccccc3S2(=O)=O)n1 (stereo not given) ?
CHO-K1 Ca antag: 28*; CHRM1 antagonist: 28*; CHO-K1 Ca ag: 0; CHO-K1 Ca PAM: -26; CHRM1 agonist: -1; CHRM1 PAM: -12

How did Cc1ccc(C)c(CN2C(=O)CSc3ccc(C(=O)NCCN4CCOCC4)cc32)c1 do in these assays?
CHO-K1 Ca antag: -12; CHRM1 antagonist: -5; CHO-K1 Ca ag: 1; CHO-K1 Ca PAM: 12; CHRM1 agonist: -10; CHRM1 PAM: 0

How did Cc1ccc(C(=O)Nc2ccncc2)c(C)c1 do in these assays?
CHO-K1 Ca antag: -12; CHRM1 antagonist: -14; CHO-K1 Ca ag: 3; CHO-K1 Ca PAM: 20; CHRM1 agonist: 0; CHRM1 PAM: 6

Results for CC(CCN1C(Nc2ccccc2)=NC[C@@H]1Cc1ccccc1)c1ccccc1 (stereo not given in full) ?
CHO-K1 Ca antag: 11; CHRM1 antagonist: 37*; CHO-K1 Ca ag: 1; CHO-K1 Ca PAM: -13; CHRM1 agonist: -14; CHRM1 PAM: -27

How did COC(=O)c1ccc(CN2CCCC(C(=O)Nc3cccc(-n4cccn4)c3)C2)cc1 (stereo not given) do in these assays?
CHO-K1 Ca antag: -11; CHRM1 antagonist: 41*; CHO-K1 Ca ag: 3; CHO-K1 Ca PAM: 2; CHRM1 agonist: 38*; CHRM1 PAM: -12

Results for CCCN(CC(=O)Nc1ccccc1OC)C(=O)C1=COCCO1 ?
CHO-K1 Ca antag: -13; CHRM1 antagonist: -16; CHO-K1 Ca ag: 0; CHO-K1 Ca PAM: 9; CHRM1 agonist: -2; CHRM1 PAM: 15

Results for COc1cccc(CN2CCN(C(=O)c3ccc(-c4ccccc4)cc3)CC2)c1 ?
CHO-K1 Ca antag: 5; CHRM1 antagonist: 10; CHO-K1 Ca ag: 16*; CHO-K1 Ca PAM: 11; CHRM1 agonist: -4; CHRM1 PAM: -3

What do the screens show for `COc1ccccc1NS(=O)(=O)c1ccc(C)c(C(=O)NCC2(N(C)C)CCCCC2)c1`?
CHO-K1 Ca antag: -8; CHRM1 antagonist: 0; CHO-K1 Ca ag: -1; CHO-K1 Ca PAM: -13; CHRM1 agonist: -4; CHRM1 PAM: 12

Results for CCCN(C)C1CN(Cc2cn(Cc3ccccc3)nn2)S(=O)(=O)C1 (stereo not given) ?
CHO-K1 Ca antag: -17; CHO-K1 Ca ag: 0; CHO-K1 Ca PAM: 2
